Measured values as given in PubChem BioAssay (EPA / NIEHS).
Activity calls are given as the source filed them. How the source made its calls: active means hit-call score of the fitted dose curve at least 0.9, where 1 is the maximum; inactive means score below 0.9.

Assays:
[1] = read-out: Vascular cell adhesion molecule 1 (VCAM1), VCAM1 (gene 7412); assay: BSK_hDFCGF_VCAM1: BioMAP Diversity Plus: hDFCGF Assay for Vascular cell adhesion molecule 1 (VCAM1) Biomarker Activity (AID 2283065); details: primary human foreskin fibroblasts; actives raise or lower the signal;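 on AC50: VCAM-1 protein level quantified by ELISA after 24 h chemical exposure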
Outline: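 Human foreskin fibroblast primary cells, chemical exposure 24 h; VCAM-1 by ELISA; bidirectional fit, DMSO = negative control/baseline.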

[2] = read-out: Plasminogen activator inhibitor-1 (PAI1), SERPINE1 (gene 5054); assay: BSK_hDFCGF_PAI1: BioMAP Diversity Plus: hDFCGF Assay for Plasminogen activator inhibitor-1 (PAI1) Biomarker Activity (AID 2283066); details: primary human foreskin fibroblasts; actives raise or lower the signal
Outline: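 Primary dermal fibroblasts (human foreskin), hDFCGF system; compound 24 h; PAI-1 by ELISA; bidirectional fit vs DMSO control.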

[3] = read-out: Intercellular Adhesion Molecule 1 (ICAM1), ICAM1 (gene 3383); assay: BSK_KF3CT_ICAM1: BioMAP Diversity Plus: KF3CT Assay for Intercellular Adhesion Molecule 1 (ICAM1) Biomarker Activity (AID 2283067); details: primary human keratinocytes with fibroblasts; actives raise or lower the signal
Outline: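 ICAM-1 levels are measured by ELISA 24 h after dosing a primary human co-culture of keratinocytes and foreskin fibroblasts. Activity in either direction is fitted relative to DMSO vehicle.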

[4] = read-out: Interferon-gamma inducible Protein 10 (IP10), CXCL10 (gene 3627); assay: BSK_KF3CT_IP10: BioMAP Diversity Plus: KF3CT Assay for Interferon-gamma inducible Protein 10 (IP10) Biomarker Activity (AID 2283068); details: primary human keratinocytes with fibroblasts; actives raise or lower the signal
Outline: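 KF3CT co-culture (keratinocytes + foreskin fibroblasts), 24 h compound, IP-10 by ELISA; bidirectional fit vs DMSO baseline.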

[5] = BSK_KF3CT_SRB: Viability Assessment in the BioMAP Diversity Plus: KF3CT Assay (AID 2283069); details: primary human keratinocytes with fibroblasts;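 further: total protein by sulforhodamine B staining as a cytotoxicity measure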
Outline: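 Human primary keratinocyte plus foreskin fibroblast co-culture exposed to chemicals for 24 h. Total protein measured by 0.1% sulforhodamine B staining after 10% TCA fixation, read at 560 nm; bidirectional fitting versus DMSO baseline.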

[6] = read-out: Interleukin-1 alpha (IL1a), IL1A (gene 3552); assay: BSK_KF3CT_IL1a: BioMAP Diversity Plus: KF3CT Assay for Interleukin-1 alpha (IL1a) Biomarker Activity (AID 2283070); details: primary human keratinocytes with fibroblasts; actives raise or lower the signal
Outline: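 Human keratinocyte plus foreskin fibroblast primary co-culture, sampled 24 h after chemical dosing. IL-1a measured by ELISA; responses fitted bidirectionally against DMSO baseline (negative control), so gain or loss of signal both count.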

[7] = read-out: TIMP metallopeptidase inhibitor 2 (TIMP2), TIMP2 (gene 7077); assay: BSK_KF3CT_TIMP2: BioMAP Diversity Plus: KF3CT Assay for TIMP metallopeptidase inhibitor 2 (TIMP2) Biomarker Activity (AID 2283071); details: primary human keratinocytes with fibroblasts; actives raise or lower the signal
Outline: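 Cells: human keratinocytes co-cultured with foreskin fibroblasts. Treat with chemical, 24 h. Measure TIMP-2 by ELISA; fit curves bidirectionally vs DMSO baseline.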

[8] = read-out: Transforming growth factor beta 1 (TGFb1), TGFB1 (gene 7040); assay: BSK_KF3CT_TGFb1: BioMAP Diversity Plus: KF3CT Assay for Transforming growth factor beta 1 (TGFb1) Biomarker Activity (AID 2283072); details: primary human keratinocytes with fibroblasts; actives raise or lower the signal
Outline: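 Primary human skin cells (keratinocytes, foreskin fibroblasts) were co-cultured, exposed to test chemical and sampled at 24 h. TGF-b1 levels were measured by ELISA and fitted bidirectionally relative to DMSO.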

[9] = read-out: C-C motif chemokine 2 (Homo sapiens) (UniProt P13500); assay: BSK_KF3CT_MCP1: BioMAP Diversity Plus: KF3CT Assay for Monocyte Chemoattractant Protein 1 (MCP1/CCL2) Biomarker Activity (AID 2283073); details: primary human keratinocytes with fibroblasts; actives raise or lower the signal
Outline: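 ELISA readout of MCP-1 after 24 h chemical dosing of a human skin primary co-culture of keratinocytes and foreskin fibroblasts. Activity was fitted in both directions against DMSO.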

[10] = read-out: Matrix Metallopeptidase 9 (MMP9), MMP9 (gene 4318); assay: BSK_KF3CT_MMP9: BioMAP Diversity Plus: KF3CT Assay for Matrix Metallopeptidase 9 (MMP9) Biomarker Activity (AID 2283074); details: primary human keratinocytes with fibroblasts; actives raise or lower the signal;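 on AC50: MMP9 protein level quantified by ELISA in the co-culture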
Outline: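 Keratinocyte plus foreskin fibroblast human primary skin co-culture was dosed with chemical and MMP-9 was quantified by ELISA 24 h later. Bidirectional curve fitting used DMSO as negative control and activity baseline.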

[11] = read-out: urokinase plasminogen activator (uPA), PLAU (gene 5328); assay: BSK_KF3CT_uPA: BioMAP Diversity Plus: KF3CT Assay for urokinase plasminogen activator (uPA) Biomarker Activity (AID 2283075); details: primary human keratinocytes with fibroblasts; actives raise or lower the signal
Outline: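 Human keratinocyte plus foreskin fibroblast primary co-culture exposed to chemical for 24 h. uPA levels were quantified by ELISA, and activity was fitted bidirectionally against a DMSO negative-control baseline.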

[12] = read-out: CD40, CD40 (gene 958); assay: BSK_LPS_CD40: BioMAP Diversity Plus: LPS Assay for CD40 Biomarker Activity (AID 2283076); details: primary human HUVEC with PBMC; actives raise or lower the signal
Outline: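 Cells were dosed, incubated 24 h, then assayed for CD40 by ELISA. Gain or loss of signal was analysed relative to DMSO controls. The culture paired human umbilical vein endothelium with peripheral blood mononuclear cells.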

[13] = read-out: E-selectin (Homo sapiens) (UniProt P16581); assay: BSK_LPS_Eselectin: BioMAP Diversity Plus: LPS Assay for Eselectin Biomarker Activity (AID 2283077); details: primary human HUVEC with PBMC; actives raise or lower the signal
Outline: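 Primary human vascular co-culture (endothelium plus PBMC) was dosed with chemical, then E-selectin quantified by ELISA at 24 h. Endpoint values derive from bidirectional curve fitting relative to DMSO.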

[14] = read-out: Interleukin-8 (IL8), CXCL8 (gene 3576); assay: BSK_LPS_IL8: BioMAP Diversity Plus: LPS Assay for Interleukin-8 (IL8) Biomarker Activity (AID 2283078); details: primary human HUVEC with PBMC; actives raise or lower the signal
Outline: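 Readout is IL-8 by ELISA, taken 24 h after compounds were added to LPS-stimulated endothelial/PBMC co-cultures. Both increases and decreases relative to DMSO control were scored through bidirectional fitting.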

[15] = read-out: Interleukin-1 alpha (IL1a), IL1A (gene 3552); assay: BSK_LPS_IL1a: BioMAP Diversity Plus: LPS Assay for Interleukin-1 alpha (IL1a) Biomarker Activity (AID 2283080); details: primary human HUVEC with PBMC; actives raise or lower the signal
Outline: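 ELISA read-out of IL-1 alpha from a human primary vascular co-culture (endothelium plus PBMC) under LPS, sampled 24 hours post-dosing. Activity was fitted in both directions relative to DMSO controls.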

[16] = read-out: Monocyte Chemoattractant Protein-1 (MCP1), CCL2 (gene 6347); assay: BSK_LPS_MCP1: BioMAP Diversity Plus: LPS Assay for Monocyte Chemoattractant Protein-1 (MCP1) Biomarker Activity (AID 2283081); details: primary human HUVEC with PBMC; actives raise or lower the signal;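 on AC50: secreted MCP-1 protein quantified by ELISA in culture supernatant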
Outline: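 Human endothelial–PBMC co-cultures were dosed with chemical, then LPS-driven MCP-1 levels were quantified by ELISA at 24 h. Activity in either direction was fitted versus DMSO negative control.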

[17] = BSK_LPS_PGE2: BioMAP Diversity Plus: LPS Assay for Prostaglandin E2 (PGE2) Biomarker Activity (AID 2283082); details: primary human HUVEC with PBMC; actives raise or lower the signal;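 on AC50: secreted prostaglandin E2 measured by ELISA in LPS-stimulated co-culture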
Outline: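 LPS-activated HUVEC/PBMC co-culture; cmpd dosed, 24 h; PGE2 by ELISA; bidirectional fit vs DMSO; SRB (0.1%, TCA-fixed, 560 nm) in parallel plates for overt cytotox.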

[18] = read-out: Macrophage colony-stimulating factor (MCSF), CSF1 (gene 1435); assay: BSK_LPS_MCSF: BioMAP Diversity Plus: LPS Assay for Macrophage colony-stimulating factor (MCSF) Biomarker Activity (AID 2283083); details: primary human HUVEC with PBMC; actives raise or lower the signal
Outline: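 ELISA readout of M-CSF after 24 h compound exposure in a human endothelial/PBMC co-culture. Activity, in either direction, is fitted relative to DMSO vehicle.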

[19] = read-out: Tissue Factor, F3 (gene 2152); assay: BSK_LPS_TissueFactor: BioMAP Diversity Plus: LPS Assay for Tissue Factor Biomarker Activity (AID 2283084); details: primary human HUVEC with PBMC; actives raise or lower the signal
Outline: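 ELISA signal for cell-surface Tissue Factor (CD142) was read 24 h after compound dosing of an LPS-stimulated human endothelial–PBMC primary co-culture. Gain or loss of signal was scored relative to DMSO.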

[20] = read-out: Tumor necrosis factor (Homo sapiens) (UniProt P01375); assay: BSK_LPS_TNFa: BioMAP Diversity Plus: LPS Assay for Tumour Necrosis Factor alpha (TNFa) Biomarker Activity (AID 2283085); details: primary human HUVEC with PBMC; actives raise or lower the signal;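 on AC50: TNFa protein level quantified by ELISA in the co-culture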
Outline: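 Read-out is ELISA of TNFa in primary human endothelial cell–PBMC co-cultures at 24 h after compound. Activity in either direction was fitted against DMSO.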

Measured: AC50

Chain of Tumor necrosis factor (Homo sapiens) (P01375 whole entry, looked up): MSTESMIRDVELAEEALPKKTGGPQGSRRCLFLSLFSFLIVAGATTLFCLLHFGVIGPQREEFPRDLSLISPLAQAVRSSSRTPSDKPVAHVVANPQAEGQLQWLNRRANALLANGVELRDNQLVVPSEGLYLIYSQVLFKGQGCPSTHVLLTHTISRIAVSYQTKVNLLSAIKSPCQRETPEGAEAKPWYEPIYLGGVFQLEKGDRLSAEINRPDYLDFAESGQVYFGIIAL
Chain of E-selectin (Homo sapiens) (P16581 whole entry, looked up): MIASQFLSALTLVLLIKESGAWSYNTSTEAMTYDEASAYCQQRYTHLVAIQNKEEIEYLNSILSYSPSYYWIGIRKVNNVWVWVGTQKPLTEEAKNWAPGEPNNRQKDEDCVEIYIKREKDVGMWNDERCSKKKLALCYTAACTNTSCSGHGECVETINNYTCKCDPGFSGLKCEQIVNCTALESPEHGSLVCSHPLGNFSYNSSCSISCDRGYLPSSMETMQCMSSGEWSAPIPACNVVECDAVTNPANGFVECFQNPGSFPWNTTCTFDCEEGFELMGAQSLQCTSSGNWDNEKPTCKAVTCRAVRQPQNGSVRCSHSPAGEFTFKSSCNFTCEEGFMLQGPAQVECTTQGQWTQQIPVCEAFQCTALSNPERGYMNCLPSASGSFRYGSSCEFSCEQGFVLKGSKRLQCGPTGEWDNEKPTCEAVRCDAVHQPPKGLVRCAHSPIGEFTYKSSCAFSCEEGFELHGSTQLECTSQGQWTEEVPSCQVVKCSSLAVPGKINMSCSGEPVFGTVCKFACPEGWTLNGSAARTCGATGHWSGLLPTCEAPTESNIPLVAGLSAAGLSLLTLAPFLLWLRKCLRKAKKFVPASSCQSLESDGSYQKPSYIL

C=CCOc1c(Br)cc(Br)cc1Br
active: [1] 33.1 µM | [2] 20 µM | [3] 30.7 µM | [4] 38.9 µM | [5] 27.8 µM | [6] 20 µM | [7] 11.4 µM | [8] 9.26 µM | [9] 12.2 µM | [10] 20 µM | [11] 28.6 µM | [16] 0.054 µM
inactive: [12] | [13] | [14] | [15] | [17] | [18] | [19] | [20]

CCCCCCCCCCCCCCCC[N+](C)(C)CC
inactive: [17]
active: [1] 1.82 µM | [2] 1.53 µM | [3] 4.6 µM | [4] 2.96 µM | [5] 5.14 µM | [6] 3.23 µM | [7] 2.15 µM | [8] 7.9 µM | [9] 6.3 µM | [10] 1.68 µM | [11] 7.22 µM | [12] 3.07 µM | [13] 5.7 µM | [14] 8.09 µM | [15] 1.42 µM | [16] 2.58 µM | [18] 2.18 µM | [19] 2.36 µM | [20] 4.58 µM

O=C1CCCN1CCO
not listed: [8]
inactive: all other assays above

CC(C)(c1cc(Br)c(OCCO)c(Br)c1)c1cc(Br)c(OCCO)c(Br)c1
inactive: [13] | [14] | [15] | [16] | [18] | [19] | [20]
active: [1] 7.21 µM | [2] 16.2 µM | [3] 16.2 µM | [4] 9.81 µM | [5] 9.41 µM | [6] 12.1 µM | [7] 16.2 µM | [8] 6.03 µM | [9] 16.2 µM | [10] 7.47 µM | [11] 16.2 µM | [12] 11.9 µM | [17] 0.121 µM

CCO[Si](CCCN=C=O)(OCC)OCC
inactive: all assays above

C=CC(=O)OCC(Br)CBr (stereo not drawn)
inactive: [9] | [17]
active: [1] 1.65 µM | [2] 8.55 µM | [3] 25.2 µM | [4] 30 µM | [5] 33.8 µM | [6] 32.2 µM | [7] 32 µM | [8] 5.81 µM | [10] 28.1 µM | [11] 34.1 µM | [12] 15.6 µM | [13] 20 µM | [14] 12.5 µM | [15] 18.3 µM | [16] 30 µM | [18] 20 µM | [19] 16.7 µM | [20] 11 µM

CCCCC(CC)COCC1CO1 (stereo not drawn)
not listed: [8]
inactive: all other assays above

O=C(Nc1ccccc1SSc1ccccc1NC(=O)c1ccccc1)c1ccccc1
active: [12] 4.75 µM | [14] 5.19 µM | [15] 2.65 µM | [18] 5.44 µM | [20] 5.18 µM
inactive: all other assays above
